In the library only some 2% were active in any assay of this set; here they are far more common.
PME-1 inh – PME-1 inhibitors via competitive probe labeling, primary screen, biochemical, fluorescence polarization, FP-Rh probe, HTS. Protein phosphatase methylesterase 1 (Homo sapiens), Q9Y570. recombinant PME-1. inhibition, % at 5.9 µM. hit rate 0.53% among 320,000;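 active = inhibition above the campaign mean of all compounds plus 3 SD, cut at about 26% in these data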;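 note: competitive labeling of PME-1 active site by serine hydrolase directed probe; 0% = PME-1 with DMSO and 100% = wells lacking PME-1 enzyme; inhibitors block probe labeling so polarization falls and inhibition rises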
GSTO1 counter – inhibitors of recombinant GSTO1, primary screen, counter-screen for RBBP9 inhibitor project, biochemical, fluorescence polarization; activity-based probe fluorescence polarization; hit rate 1.1% among 300,000; Glutathione S-transferase omega-1 (Homo sapiens), P78417; inhibition, % at 5.96 µM;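 active = inhibition above the campaign mean inhibition plus 3 SD, cut at about 35% in these data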;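 note: 0% = GSTO1-1 with DMSO and 100% = wells lacking GSTO1-1 enzyme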
Target sequence (P78417 whole entry, looked up): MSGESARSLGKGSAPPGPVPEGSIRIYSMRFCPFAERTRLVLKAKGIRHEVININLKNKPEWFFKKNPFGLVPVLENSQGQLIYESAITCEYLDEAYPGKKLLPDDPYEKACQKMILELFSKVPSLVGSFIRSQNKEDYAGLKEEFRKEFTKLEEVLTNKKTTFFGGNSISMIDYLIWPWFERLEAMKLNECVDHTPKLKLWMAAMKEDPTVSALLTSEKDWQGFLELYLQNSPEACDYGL
LYPLA2 inh – LYPLA2 inhibitors, primary screen, counter-screen for PME1 inhibitor project, biochemical, fluorescence polarization, FP-Rh probe ABPP; Acyl-protein thioesterase 2 (Homo sapiens), O95372; recombinant LYPLA2; inhibition, % at 5.9 µM; hit rate 0.38% among 320,000; AID 2177, 2009;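 active = inhibition above the screen-wide mean plus 3 SD, limit set per campaign, cut at about 26% in these data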;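 note: 0% = LYPLA2 with DMSO and 100% = wells lacking LYPLA2 enzyme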
Fam108B counter – mouse Fam108B serine hydrolase inhibitors, primary screen, counter-screen for RBBP9 inhibitor project, biochemical, fluorescence polarization. recombinant Fam108B, FP-Rh probe fluorescence polarization. inhibition, % at 9.51 µM. hit rate 0.33% among 300,000;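 active = inhibition above the screen mean inhibition plus 3 SD, computed separately per campaign, cut at about 18% in these data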;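 note: inhibitors lower polarization as less probe binds the enzyme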
PREPL inh – PREPL enzyme inhibitors, primary screen, biochemical, fluorescence polarization. Prolyl endopeptidase-like (Homo sapiens), Q4J6C6. recombinant PREPL, fluorescence polarization activity-based probe. inhibition, % at 5.96 µM. hit rate 0.68% among 320,000. AID 2751, 2010; in the data active = inhibition above about 43%;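 note: 0% = enzyme with DMSO and 100% = wells lacking enzyme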
LYPLA1 inh – LYPLA1 inhibitors, primary screen, counter-screen for PME1 inhibitor project, biochemical, fluorescence polarization, FP-Rh probe ABPP. AID 2174, 2009. recombinant LYPLA1. hit rate 0.16% among 320,000. inhibition, % at 5.9 µM. Acyl-protein thioesterase 1 (Homo sapiens), O75608;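 active = inhibition above the mean of all tested compounds plus 3 SD, set per campaign, cut at about 14% in these data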;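 note: inhibitors block serine hydrolase probe labeling of LYPLA1 so polarization falls; 0% = enzyme with DMSO and 100% = wells lacking LYPLA1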
Target sequence (O75608 whole entry, looked up): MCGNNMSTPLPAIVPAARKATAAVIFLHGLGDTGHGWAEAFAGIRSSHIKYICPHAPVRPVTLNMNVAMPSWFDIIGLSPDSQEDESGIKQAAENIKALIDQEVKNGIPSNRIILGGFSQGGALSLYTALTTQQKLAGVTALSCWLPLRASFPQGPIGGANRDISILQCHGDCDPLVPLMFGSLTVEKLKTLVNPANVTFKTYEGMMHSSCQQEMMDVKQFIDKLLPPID
Fam108b confirm – mouse Fam108b serine hydrolase inhibitors, confirmation, counter-screen for RBBP9 inhibitor project, biochemical, fluorescence polarization, triplicate; shares compounds with Fam108B counter; recombinant Fam108b, FP-Rh probe fluorescence polarization; inhibition, % at 9.51 µM; hit rate 44% among 930; AID 1978, 2009;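 active = inhibition above a limit from the primary screen, the mean over all compounds plus 3 SD, cut at about 19% in these data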;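 note: 0% = median of active Fam108b wells and 100% = catalytically dead S170A mutant; inhibitors free the probe so polarization falls as inhibition rises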
Fam108b ABPP HTS – inhibition of mouse Fam108b by HTS hits, late-stage follow-up, biochemical, gel-based ABPP, soluble recombinant form; shares compounds with Fam108B counter; fluorophosphonate probe; inhibition, % at 20 µM; hit rate 44% among 260; in the data active = inhibition above about 40%
GSTO1 confirm – GSTO1 inhibitor hit confirmation, counter-screen for RBBP9 inhibitor project, biochemical, fluorescence polarization, triplicate; hit rate 54% among 2,400; recombinant GSTO1, probe fluorescence polarization; inhibition, % at 5.96 µM; shares compounds with GSTO1 counter; AID 2176, 2009;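 active = inhibition above the primary screen's cutoff, its mean inhibition plus 3 SD, cut at about 35% in these data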;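 note: loss of polarization as inhibitors block binding of rhodamine sulfonate ester activity probe; 0% = GSTO1 with DMSO and 100% = wells lacking GSTO1 enzyme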
LYPLA1 conf – LYPLA1 inhibitors, retest, confirmation, counter-screen for PME1 inhibitor project, biochemical, fluorescence polarization, FP-Rh probe ABPP | shares compounds with LYPLA1 inh | recombinant LYPLA1 | inhibition, % at 5.9 µM | hit rate 69% among 480;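 active = mean inhibition across replicates above the hit cutoff set in the primary screen, cut at about 15% in these data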;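 note: loss of FP-Rh probe labeling of LYPLA1 seen as lower polarization; 0% = LYPLA1 with DMSO and 100% = wells lacking LYPLA1 enzyme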
LYPLA2 conf – LYPLA2 inhibitors, retest, confirmation, counter-screen for PME1 inhibitor project, biochemical, fluorescence polarization, FP-Rh probe ABPP; shares compounds with LYPLA2 inh; hit rate 72% among 1,100; inhibition, % at 5.9 µM; recombinant LYPLA2;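 active = mean inhibition across replicates above the hit cutoff set in the primary screen, cut at about 26% in these data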;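 note: blocked labeling of the enzyme by serine hydrolase FP-Rh probe lowers polarization; 0% = enzyme with DMSO and 100% = wells lacking LYPLA2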
* hit, by the source's call; nt = no result given.

SMILES	PME-1 inh	GSTO1 counter	LYPLA2 inh	Fam108B counter	PREPL inh	LYPLA1 inh	Fam108b confirm	Fam108b ABPP HTS	GSTO1 confirm	LYPLA1 conf	LYPLA2 conf
CCn1c(CSc2nccn2C)nc2cc(C(=O)O)ccc21	25	21	26	20*	20	26*	59*	0	nt	24*	nt
Cc1c(Cl)c([N+](=O)[O-])nn1CCCC(=O)NC1CCCCC1	2	3	-3	-1	0	0	nt	nt	nt	nt	nt
CCOC(=O)CSc1nnc(CCCCCN2C(=O)c3cccc4cccc(c34)C2=O)o1	-9	-2	4	0	13	0	nt	nt	nt	nt	nt
COc1ccc(N2CCN(Cc3nc4ccccc4c(=O)[nH]3)CC2)cc1	1	-1	-2	-2	12	0	nt	nt	nt	nt	nt
CCC(C)(C)NC(=O)CN(Cc1ccco1)C(=O)CCC(=O)Nc1nccs1	-3	7	1	1	-1	-1	nt	nt	nt	nt	nt
COc1ccc(N=C2NC(=O)S/C2=C\c2ccc(N(C)C)cc2)cc1	47*	10	33*	32*	28	28*	28*	nt	nt	27*	18
CNc1ccc2c3c(cccc13)C(=O)N(C)C2=O	77*	40*	82*	62*	64*	59*	47*	25	31	47*	59*
COCCn1c(N)c(C(=O)NCC2CCCO2)c2nc3ccccc3nc21 (centres undefined)	38*	102*	71*	61*	37	70*	-7	nt	5	2	2
COc1ccc(C(=O)NNC(=O)C(=O)NC2CCCCC2)cc1	-1	1	0	0	0	2	nt	nt	nt	nt	nt
O=C1c2ccccc2-c2onc3ccc(NCCCn4ccnc4)c1c23	109*	105*	112*	122*	110*	105*	150*	80*	nt	109*	117*
O=C(O)c1ccc(S(=O)(=O)/N=C2\C=C(Nc3ccccc3F)C(=O)c3ccccc32)cc1	26	91*	26*	49*	31	7	66*	85*	93*	nt	75*
CN(c1ccccc1)S(=O)(=O)c1ccc(NC(=O)c2ccc(-c3ccccc3)cc2)cc1	64*	-23	30*	45*	-14	22*	80*	95*	nt	26*	35*
Cc1cccc(S(=O)(=O)Nc2cccc3c2C(=O)c2ccccc2-3)c1	-2	-11	-13	-1	14	-7	nt	nt	nt	nt	nt
CC(=O)Nc1ccc(N2C(=O)c3cccc4c(O)ccc(c34)C2=O)cc1	18	25	20	26*	19	17*	12	nt	nt	16*	nt
CCN(CC)c1ccc(/C=C(\C#N)C(=O)c2ccc(Br)cc2)cc1	15	-43	26	61*	-8	32*	54*	0	nt	77*	nt

Source: PubChem BioAssay
